Experimental data as given in PubChem BioAssay (NCATS).
Results filed as inconclusive are left out. The source made the active and inactive calls. Unless noted, calls come from the whole dose curve; as a rule, active = well fitted curve in the direction sought with a large enough effect; inconclusive = small, poorly fitted or top-dose-only effect, or another doubt; inactive = no such curve, though single readings can be large; an effect the other way counts as inactive or inconclusive.

Assays:
[1] = Primary qHTS for inhibitors of nuclear receptor binding SET domain protein 2 (NSD2) in an RCH-ACV wild type WT cells (2C) (AID 1645877); note: potency is the fitted concentration of half-maximal effect; nearly all actives have a fitted effect of over 70% in size
[2] = tested on: HACAT; assay: qHTS assay to identify novel small-molecules to repurpose for Merkel cell carcinoma treatment (AID 1296009); conditions: MCC and control cell lines, CellTiter-Glo viability, 72 h; at 44.8 µM (top of the series) unless noted; note: nearly all actives have a fitted effect of over 60% in size
Method in brief: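 Dose-response viability screen; 72 hr exposure at 37 degree celsius; CellTiter-Glo added, 10 min room temperature, luminescence read; RLUs scaled between no-cell and DMSO wells.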

[3] = tested on: C33A; assay: Primary qHTS to identify gynecologic anti-cancer compounds using libraries of approved drugs and bioactive compounds (AID 1345084); conditions: Gynecologic cancer cell panel viability, ATPlite luminescence, 48 h; series mostly up to 57.5 µM; note: nearly all actives have a fitted effect of over 55% in size; note: potency is the fitted concentration of half-maximal effect; for activity change, negative = cytotoxicity: % is set by controls: 0 for no effect and ±100 for the full control effect
Method in brief: (§1)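 In this quantitative HTS, cell killing is estimated from loss of ATP-dependent luciferase light. Cells see five compound concentrations over a 48 h exposure.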

[4] = tested on: Es-2; assay: as above; conditions: Gynecologic cancer cell panel viability, ATPlite luminescence, 48 h; series mostly up to 57.5 µM
Method in brief: as §1

[5] = tested on: Hek293T; assay: as above; conditions: Gynecologic cancer cell panel viability, ATPlite luminescence, 48 h, control line for the selectivity index; series mostly up to 57.5 µM
Method in brief: as §1

[6] = tested on: PA-1; assay: as above; conditions: Gynecologic cancer cell panel viability, ATPlite luminescence, 48 h; series mostly up to 57.5 µM
Method in brief: as §1

[7] = tested on: SKOV3; assay: as above; conditions: Gynecologic cancer cell panel viability, ATPlite luminescence, 48 h; series mostly up to 57.5 µM
Method in brief: as §1

[8] = tested on: Tov112D; assay: as above; conditions: Gynecologic cancer cell panel viability, ATPlite luminescence, 48 h; series mostly up to 57.5 µM
Method in brief: as §1

[9] = tested on: Zika virus NS2B-NS3 protease (unlinked complex); assay: Primary screen GU Rhodamine qHTS for Zika virus inhibitors: Unlinked NS2B-NS3 protease assay (AID 1347159); note: % is set by controls: 0 for no effect and ±100 for the full control effect; nearly all actives have a fitted effect of over 60% in size
Method in brief: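 Buffer 10 mM Tris-HCl pH 8.0, 0.01% Tween 20. Unlinked protease 25 nM; compound preincubation 15 min, RT, protected from light. Substrate Rhod110, 1.5 microM; ~15% conversion in 15 min.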

[10] = molecular target: Cytochrome P450 2D6 (Homo sapiens) (UniProt P10635); assay: Cytochrome P450 family 2 subfamily D member 6 (CYP2D6) small molecule antagonists: luciferase biochemical (cell-free) qHTS assay (AID 1645840; active = well fitted curve in the direction sought with a large enough effect in the repeat runs; an effect the other way counts as inactive or inconclusive; note: potency is the fitted concentration of half-maximal effect; nearly all actives have a fitted effect of over 55% in size)
Cytochrome P450 2D6 (Homo sapiens), sequence (P10635 whole entry, looked up): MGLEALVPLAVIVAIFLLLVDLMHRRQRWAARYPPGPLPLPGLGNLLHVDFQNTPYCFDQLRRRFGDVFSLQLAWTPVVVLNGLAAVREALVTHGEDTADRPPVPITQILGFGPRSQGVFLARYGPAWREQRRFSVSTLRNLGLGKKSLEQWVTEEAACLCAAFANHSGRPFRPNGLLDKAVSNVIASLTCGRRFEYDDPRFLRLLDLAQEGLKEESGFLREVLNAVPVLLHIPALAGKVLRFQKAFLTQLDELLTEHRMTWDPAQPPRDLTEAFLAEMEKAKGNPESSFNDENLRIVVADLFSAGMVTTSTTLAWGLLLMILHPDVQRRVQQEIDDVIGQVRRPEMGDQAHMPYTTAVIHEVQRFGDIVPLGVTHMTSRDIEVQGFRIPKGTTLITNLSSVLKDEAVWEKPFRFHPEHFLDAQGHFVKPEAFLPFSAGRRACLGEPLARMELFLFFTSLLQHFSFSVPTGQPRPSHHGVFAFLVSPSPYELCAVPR
Method in brief: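 P450-Glo CYP2D6 system: proluciferin substrate converted by enzyme to luciferin, read by luminescence proportional to activity. Enzyme-substrate mix with compound 10 min at room temperature, then NADPH regeneration 1 h before detection reagent.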

[11] = tested on: NIH3T3; assay: Cytotoxic Profiling of Annotated Libraries Using Quantitative High-Throughput Screening (AID 1296008); conditions: Five cell lines viability, CellTiter-Glo ATP luminescence, 48-72 h; max response: stronger effect = lower value; note: nearly all actives have a fitted effect of over 60% in size; note: potency is the fitted concentration of half-maximal effect; for max response: % is set by controls: 0 for no effect and ±100 for the full control effect
Method in brief: (§2)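 Cells exposed to compounds for 48 or 72 hr at 37 degrees Celsius. Viability read as ATP-coupled luminescence with CellTiter-Glo after 10 min at room temperature.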

[12] = tested on: CAOV3; assay: Primary qHTS to identify gynecologic anti-cancer compounds using libraries of approved drugs and bioactive compounds (AID 1345084); conditions: Gynecologic cancer cell panel viability, ATPlite luminescence, 48 h; series mostly up to 57.5 µM; note: nearly all actives have a fitted effect of over 55% in size; note: potency is the fitted concentration of half-maximal effect; for activity change, negative = cytotoxicity: % is set by controls: 0 for no effect and ±100 for the full control effect
Method in brief: as §1

[13] = tested on: HeLa; assay: as above; conditions: Gynecologic cancer cell panel viability, ATPlite luminescence, 48 h; series mostly up to 57.5 µM
Method in brief: as §1

[14] = molecular target: Cytochrome P450 2C9 (Homo sapiens) (UniProt P11712); assay: Cytochrome P450 family 2 subfamily C member 9 (CYP2C9) small molecule antagonists: luciferase biochemical (cell-free) qHTS assay (AID 1645842; active = well fitted curve in the direction sought with a large enough effect in the repeat runs; an effect the other way counts as inactive or inconclusive; note: potency is the fitted concentration of half-maximal effect; nearly all actives have a fitted effect of over 55% in size)
Cytochrome P450 2C9 (Homo sapiens), sequence (P11712 whole entry, looked up): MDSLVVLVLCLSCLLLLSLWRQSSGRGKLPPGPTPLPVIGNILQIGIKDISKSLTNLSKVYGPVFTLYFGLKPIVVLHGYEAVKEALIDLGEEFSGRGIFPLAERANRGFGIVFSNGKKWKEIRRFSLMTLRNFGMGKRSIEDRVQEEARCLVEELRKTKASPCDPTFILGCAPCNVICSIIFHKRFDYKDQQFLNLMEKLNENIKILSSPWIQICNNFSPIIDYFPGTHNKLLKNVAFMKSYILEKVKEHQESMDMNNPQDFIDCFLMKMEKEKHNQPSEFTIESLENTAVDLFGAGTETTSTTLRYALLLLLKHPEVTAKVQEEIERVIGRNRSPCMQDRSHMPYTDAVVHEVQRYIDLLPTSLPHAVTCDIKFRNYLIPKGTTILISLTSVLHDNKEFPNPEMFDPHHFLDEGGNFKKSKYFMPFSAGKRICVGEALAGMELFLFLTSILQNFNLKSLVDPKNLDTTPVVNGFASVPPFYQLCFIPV
Method in brief: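 P450-Glo CYP2C9 system: proluciferin substrate with enzyme in mix containing 0.4% BSA, 10 min at room temperature, then NADPH regeneration solution added and incubated 1 h at 37C. Detection reagent stopped reaction; luminescence read after 20 min as RLU.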

[15] = tested on: HEK293; assay: Cytotoxic Profiling of Annotated Libraries Using Quantitative High-Throughput Screening (AID 1296008); conditions: Five cell lines viability, CellTiter-Glo ATP luminescence, 48-72 h; max response: stronger effect = lower value; note: nearly all actives have a fitted effect of over 60% in size; note: potency is the fitted concentration of half-maximal effect; for max response: % is set by controls: 0 for no effect and ±100 for the full control effect
Method in brief: as §2

[16] = molecular target: Luciferin 4-monooxygenase (Photinus pyralis) (UniProt P08659); assay: Biochemical firefly luciferase enzyme assay for NPC (AID 624030);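 note: purified P. pyralis luciferase at 10 nM with luciferin and ATP substrate; 0% = DMSO and -100% = full luciferase inhibition by PTC124 control; nearly all actives have a fitted effect of over 70% in size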
Luciferin 4-monooxygenase (Photinus pyralis), sequence (P08659 whole entry, looked up): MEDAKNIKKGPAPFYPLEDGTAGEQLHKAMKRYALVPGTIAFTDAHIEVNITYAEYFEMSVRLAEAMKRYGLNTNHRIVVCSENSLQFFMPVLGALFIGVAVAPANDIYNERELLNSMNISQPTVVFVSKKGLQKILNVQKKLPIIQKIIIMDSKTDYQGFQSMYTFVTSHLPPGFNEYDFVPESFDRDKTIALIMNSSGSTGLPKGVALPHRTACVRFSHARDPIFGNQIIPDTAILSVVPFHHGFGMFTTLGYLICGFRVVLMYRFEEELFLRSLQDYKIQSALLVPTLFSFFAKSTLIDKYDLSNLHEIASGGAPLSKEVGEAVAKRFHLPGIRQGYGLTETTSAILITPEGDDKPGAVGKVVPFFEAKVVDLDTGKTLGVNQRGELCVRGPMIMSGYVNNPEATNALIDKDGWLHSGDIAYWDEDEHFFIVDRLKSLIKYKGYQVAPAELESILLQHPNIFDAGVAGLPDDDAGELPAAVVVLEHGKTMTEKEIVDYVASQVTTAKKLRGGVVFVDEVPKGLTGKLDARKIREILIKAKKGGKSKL
Method in brief: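 Purified P. pyralis luciferase at 10 nM in 50 mM Tris Acetate (final), luminescence read within 5 minutes of enzyme addition to compounds. Activity normalised to PTC124 versus DMSO; concentration-response curves classed by r2, magnitude and activity.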

CC(C)OC(=O)c1ccnc2cc(C(OCCN3CCCCC3)c3ccccc3Cl)sc12 (stereo unspecified)
active: Potency [1] 18.3 µM
inactive: outcome [2] | Potency [3] | Potency [4] | Potency [5] | Potency [6] | Potency [7] | Potency [8]

CCOC(=O)C1(CCc2ccccc2)CCN(Cc2ccc(NC(C)=O)cc2)CC1
active: Potency [10] 2.13 µM
inactive: Potency [9] | max response [11] -0.351% | Potency [3] | Potency [12] | Potency [4] | Potency [13] | Potency [5] | Potency [6] | Potency [7] | Potency [8]

CCOC(=O)c1ccnc2cc(C(OCCN3CCCCC3)c3ccccc3Cl)sc12 (stereo unspecified)
active: Potency [1] 20.5 µM
inactive: Potency [9] | outcome [2] | Potency [12]

O=C1Nc2ccc3ncsc3c2/C1=C/c1cnc[nH]1
inactive: Potency [9]
active: Potency [10] 1.69 µM | Potency [14] 3.38 µM | Potency [1] 0.578 µM | Potency [15] 5.17 µM | Potency [13] 22.4 µM | Potency [6] 7.94 µM

C[C@]12CC[C@H](O[C@@H]3O[C@H](CO)[C@@H](O)[C@H](O)[C@H]3O)CC1CC[C@@H]1C2CC[C@]2(C)[C@@H](C3=CC(=O)OC3)CC[C@]12O (stereo partly specified)
active: Potency [1] 3.17 µM | Potency [15] 3.17 µM | Potency [3] 5.62 µM | Potency [4] 10 µM | Potency [13] 10 µM | Potency [5] 7.94 µM | Potency [6] 7.94 µM | Potency [7] 8.91 µM | Potency [8] 3.16 µM
inactive: Potency [9] | outcome [11]

CC(C)(O)/C=C/C(=O)[C@](C)(O)[C@H]1[C@H](O)C[C@@]2(C)[C@@H]3CC=C4[C@@H](C[C@H](O)C(=O)C4(C)C)[C@]3(C)C(=O)C[C@]12C
active: Potency [1] 0.142 µM | Potency [15] 0.709 µM | Potency [11] 3.17 µM | Potency [12] 0.398 µM | Potency [13] 2.51 µM | Potency [6] 2.51 µM | Potency [7] 0.794 µM
inactive: Potency [3]

CN(CC[C@H](N)CC(=O)N[C@H]1C=C[C@@H](n2ccc(N)nc2=O)O[C@@H]1C(=O)O)C(=N)N
inactive: activity change, negative = inhibition [9] 11.2% [at 19.1 µM] | outcome [15] | outcome [2] inactive [at 9.27 µM] | activity change, negative = cytotoxicity [3] 6.23% [at 11.6 µM] | activity change, negative = cytotoxicity [12] 8.99% [at 11.6 µM] | activity change, negative = cytotoxicity [4] -2.42% [at 11.6 µM] | activity change, negative = cytotoxicity [13] 9.86% [at 11.6 µM] | activity change, negative = cytotoxicity [5] 1.23% [at 11.6 µM] | activity change, negative = cytotoxicity [6] 5.22% [at 11.6 µM] | activity change, negative = cytotoxicity [8] 1.2% [at 11.6 µM]

C1CN(P2(N3CC3)=NP(N3CC3)(N3CC3)=NP(N3CC3)(N3CC3)=N2)CCO1 (stereo unspecified)
inactive: Potency [16]

O=Cc1ccccc1
inactive: Potency [16]

CN(C)CCO
inactive: Potency [16]

COc1ccc(OC)c(C[C@H](C)N)c1
inactive: Potency [16]

CCOP(=S)(OCC)SCSc1ccc(Cl)cc1
inactive: Potency [16]
active: Potency [10] 9.52 µM | Potency [14] 0.213 µM
